Source: PubChem BioAssay (NCATS)
Inconclusive results are not listed. A number with no mark means an inactive call. Calls of active or inactive are those of the source. Calls come from the whole dose curve; as a rule, active = well fitted cell-killing curve with a large enough effect; inconclusive = small, poorly fitted or top-dose-only effect, or effect the other way; inactive = flat fitted curve, though single readings scatter.

test system: OV90; test: Primary qHTS to identify gynecologic anti-cancer compounds using libraries of approved drugs and bioactive compounds (AID 1345084); conditions: Gynecologic cancer cell panel viability, ATPlite luminescence, 48 h; series mostly up to 57.5 µM; activity change, negative = cytotoxicity: at the top concentration; note: nearly all actives have a fitted effect of over 55% in size
How it was run: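 ATP-based viability (ATPlite), 1,000 cells/well, 16 h pre-incubation, 48 h compound at 37 C, 5% CO2, 15 min RT before read.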
% is set by controls: 0 for no effect and ±100 for the full control effect; potency is the fitted concentration of half-maximal effect.

Structure (SMILES) | activity change, negative = cytotoxicity | Potency
CC(=O)N1CCN([C@H]2CCN(C(=O)N(C)[C@H](C)c3cc(C(F)(F)F)cc(C(F)(F)F)c3)[C@@H](c3ccc(F)cc3C)C2)CC1 | -0.842% | 
C=C1C(=O)O[C@@H]2C[C@@H](C)[C@]34C[C@]5(C(=O)O[C@H]6CC(C)=C([C@H](C)CCCO)[C@H](OC(=O)C(C)CC)[C@H]65)[C@@H](C(C)=C3C[C@@H]12)[C@H]4OC(C)=O (some centres not stated) | 1.74% [at 25.3 µM] | 
COc1ccccc1-c1c[nH]c2ncc(-c3cncc(C(=O)N(C)C)c3)cc12 | -15.9% | 
Fc1ccccc1CNCc1ccc(-c2ccnc3[nH]ccc23)cc1 | -4.23% | 
CCCCc1nc(C)c(CC(=S)N(C)C)c(=O)n1Cc1ccc(-c2ccccc2-c2nn[nH]n2)cc1 | -0.141% | 
Clc1ccccc1CNCC1CCC(CNCc2ccccc2Cl)CC1 (configuration not stated) | -24% | 
CC[C@H]1OC(=O)[C@H](C)[C@@H](O[C@H]2C[C@@](C)(OC)[C@@H](O)[C@H](C)O2)[C@H](C)[C@@H](O[C@@H]2O[C@H](C)C[C@H](N(C)C)[C@H]2O)[C@](C)(O)C[C@@H](C)/C(=N/OCOCCOC)[C@H](C)[C@@H](O)[C@]1(C)O | 12% | 
CC1=CC(=O)[C@@]2(C(C)C)C[C@@H]12 | 2.04% | 
CN(C)CC(=O)Nc1ccc2[nH]c(=O)c3ccccc3c2c1 | 0.536% | 
C=C1C(=O)O[C@@H]2/C=C(/C)CC3C=C(C[C@H](OC(=O)/C(C)=C\C)[C@@H]12)C(=O)O3 (some centres not stated) | -15.1% [at 38.5 µM] | 
COc1ccc2c(c1)CN(C(=O)CCN1CCC(Cc3ccccc3)CC1)CCS2 |  | 6.31 µM (active)
COc1ccc(-c2nc(-c3cc(C(F)(F)F)cc(C(F)(F)F)c3)n(Cc3ccc(C(N)=O)cc3)c2-c2ccc(OC)cc2)cc1 | 5.51% | 
